This is part of a sample that, as a whole, favours compounds with a hit. Of some 83,000 tested, about 20% had one in any assay.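 Compound tested at a single concentration for 48 hours in 96-well plates; a percent growth value below 10 was scored as active.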 Activity calls are given as the source filed them.
Tests used:
Test in all cases: NCI-60 one-dose screen, 48 h (100 = growth as untreated, 0 = no growth, -100 = all killed)
Settings in all cases: 10 µM
[1] = tested on: EKVX NSCLC
[2] = tested on: SN12C renal
[3] = tested on: UO-31 renal
[4] = tested on: TK-10 renal
[5] = tested on: ACHN renal
[6] = tested on: CCRF-CEM leukemia
[7] = tested on: MOLT-4 leukemia
[8] = tested on: SR leukemia
[9] = tested on: A498 renal
[10] = tested on: CAKI-1 renal

Measured: growth

COc1ccccc1CNCCN1C(=O)c2ccc3c4c(ccc(c24)C1=O)C(=O)N(CCNCc1ccccc1OC)C3=O
active: [1] -78.1% | [2] -91% | [3] -92.4% | [4] -30.8% | [5] -59.6% | [6] -50.3% | [7] -41.9% | [8] -47.1%

Cc1ccc(NC(=O)Nc2c(Cl)cccc2Cl)cn1
inactive: [1] 58.8% | [2] 105% | [3] 72.1% | [4] 128% | [5] 95.5% | [9] 106% | [6] 69.5% | [7] 86.9% | [8] 59.1%

Cc1cccc(NC2=C(C#N)C(=O)NC3(CCCC3)S2)c1
inactive: [1] 106% | [2] 97.3% | [3] 93.8% | [4] 107% | [5] 98.2% | [9] 96.9% | [6] 90.2% | [7] 98.4% | [8] 94.9%

O=C1ON=[N+](c2ccc(Cc3ccc([N+]4=NOC(=O)C4CN4CCOCC4)cc3)cc2)C1CN1CCOCC1 (stereo not drawn)
inactive: [1] 69.9% | [2] 80.3% | [3] 44.3% | [4] 74.5% | [10] 49.3% | [9] 53.7% | [6] 63.9% | [7] 68.4% | [8] 23%

CC12O[C@H](C[C@@H](O)[C@H]1O)n1c3ccccc3c3c4c(c5c6ccccc6n2c5c31)C(=O)N(CCCN)C4=O
inactive: [1] 54.9% | [2] 36.2% | [3] 57.6% | [4] 38.8% | [5] 79.4% | [9] 42.3% | [6] 11.2%
active: [7] -3.13% | [8] 0.745%

COc1cc(CNCCCCCCN2C(=O)c3cccc4cccc(c34)C2=O)ccc1O
active: [8] 0.634%
inactive: [1] 89.3% | [2] 70.5% | [3] 23.8% | [4] 85.4% | [5] 63.7% | [6] 45.4% | [7] 49.2%

COc1ccc(-c2cc(-c3ccc(N(C)C)cc3)c(C#N)c(N3CCCC3)n2)cc1
inactive: [1] 73.1% | [2] 89.2% | [3] 81.7% | [4] 85.4% | [5] 98.5% | [9] 106% | [6] 79.5% | [7] 81.2% | [8] 40.8%

c1ccc2c(c1)oc1c3cccnc3ccc21
inactive: [1] 64.4% | [2] 93.2% | [3] 44.2% | [4] 118% | [10] 84.1% | [9] 87.2% | [6] 111% | [7] 61.4%

Nc1nc(Nc2ccccc2)n[nH]1
inactive: [1] 95.8% | [2] 101% | [3] 82.3% | [4] 101% | [5] 89.7% | [9] 108% | [6] 97.7% | [7] 106% | [8] 102%

CN(C)CCN1C(=O)c2cccc3cc(N)cc(c23)C1=O
inactive: [1] 45.2% | [2] 30.9% | [4] 32.9% | [9] 41.8% | [6] 13.6%
active: [3] -26.8% | [5] -30.3% | [7] -2.12% | [8] 8.08%

CCCCC/C=C/C(=O)CCc1ccc(O)c(OC)c1
inactive: [1] 91.2% | [2] 81.3% | [3] 37% | [4] 110% | [5] 103% | [6] 27.6% | [7] 96.7% | [8] 53.4%

N#CC1=C(Nc2ccccc2Cl)SC(c2ccccc2O)NC1=O (stereo not drawn)
inactive: [1] 108% | [2] 102% | [3] 84.5% | [4] 134% | [5] 97.7% | [9] 95.2% | [6] 99.9% | [7] 104% | [8] 123%

Cc1cc(N(CCCNc2ccnc3cc(Cl)ccc23)Cc2ccc3c(c2)OCO3)nc(N2CCOCC2)n1
active: [3] 3.36% | [6] -8.38% | [7] -15.9% | [8] -27.7%
inactive: [1] 66.5% | [2] 44.7% | [4] 13.9% | [5] 14.3% | [9] 54.1%

ClCC#CCSc1ncnc2c1ncn2CC#CCCl
inactive: [1] 10.5% | [2] 20.2% | [4] 71.1% | [5] 11.7% | [6] 14.9% | [7] 15.4% | [8] 14.6%
active: [3] 2.36%

CC(=O)n1c(-c2ccc(Cl)c(Cl)c2)cn(-c2ccc(Cl)cc2)c1=O
active: [3] 3.31% | [9] 4.91% | [6] -26.3% | [8] 0.989%
inactive: [1] 30.3% | [2] 46.9% | [4] 54.4% | [5] 22.8% | [7] 18.4%

COc1ccc(OC)c(/C=C/c2nnc(Nc3ccc(Cl)cc3)o2)c1
inactive: [1] 68.1% | [2] 44.9% | [4] 39.1% | [5] 32.6% | [6] 90.1% | [7] 89.7% | [8] 78.9%
active: [3] 4.98%

CC(=O)[C@H]1CC[C@H]2[C@@H]3CCC4=CC(=O)C=C[C@]4(C)[C@H]3CC[C@]12C
inactive: [1] 60.1% | [2] 95.9% | [3] 88.5% | [4] 106% | [10] 87.8% | [9] 60.4% | [6] 87.2% | [7] 87.1% | [8] 84.4%

CC[C@H](C)C(=O)O[C@H]1CCC=C2C=C[C@H](C)C(CCC3C[C@@H](O)CC(=O)O3)[C@H]21 (stereo partly drawn)
inactive: [1] 65.6% | [2] 32.4% | [3] 70.1% | [4] 97.2% | [6] 82.3% | [7] 91.9% | [8] 15.5%
active: [10] -1.64% | [9] -33.8%

CC(=O)OCc1cc(-c2nc3ccccc3[nH]c2=O)nn1-c1ccc(Cl)cc1
inactive: [1] 104% | [2] 105% | [3] 98.2% | [4] 119% | [5] 102% | [9] 100% | [6] 97.9% | [7] 87.6% | [8] 105%

Clc1cc2c(c(CSc3nc4ccccc4n4cccc34)c1)OCOC2
inactive: [1] 70.6% | [2] 81.5% | [3] 74% | [4] 79.4% | [5] 87.9% | [9] 102% | [6] 93.7% | [7] 94.8% | [8] 29.2%

O=C(NC(Cc1ccc(O)cc1)C(=O)N=Nc1c(O)[nH]c2ccccc12)c1ccccc1 (stereo not drawn)
inactive: [1] 97.3% | [2] 97.6% | [3] 74.9% | [4] 97.7% | [10] 98.9% | [9] 109% | [6] 89.6% | [7] 92.1% | [8] 92.7%

CCN(CC)CCC(CNc1c(C)cnc2cc(Cl)ccc12)c1ccc(Cl)c(Cl)c1 (stereo not drawn)
inactive: [1] 73.5% | [2] 59.1% | [3] 44.5% | [4] 94.4% | [10] 62.1% | [9] 24.6% | [6] 30.3% | [7] 25.2%
active: [8] -19.1%

Nc1nc(N)c2c(ccc3nccc32)[nH]1
inactive: [1] 51.6% | [2] 94% | [3] 39.3% | [4] 92.1% | [5] 42.7% | [9] 79.4% | [6] 27.9% | [7] 33.9% | [8] 28.5%

Cc1ccc(NC(=O)Nc2cccnc2)cc1NC(=O)Nc1cccnc1
inactive: [1] 82.4% | [2] 92% | [3] 85.3% | [4] 92.1% | [5] 83.8% | [9] 90.7% | [6] 58.2% | [7] 66.8% | [8] 31.3%

COc1ccc2c(c1)sc1nc(-c3ccccc3)c(-c3ccsc3)n12
inactive: [1] 40.8% | [2] 50.2% | [4] 46.1% | [5] 54.2% | [10] 27.9% | [6] 23.2% | [7] 36.4%
active: [9] -7.5% | [8] 6.49%

COc1cc2c(cc1OCCCN1CCN(c3ncnc4ccccc34)CC1)N=CC1CCCN1C2=O (stereo not drawn)
active: [1] -38.6% | [2] 3.4% | [4] -7.43% | [5] 2.77% | [10] -12.1% | [6] -45.8% | [7] -44.3% | [8] -43.4%

COc1ccc(-c2nc3ncccn3c2-c2nnc(-c3ccsc3C)o2)cc1
inactive: [1] 94.5% | [2] 87.7% | [4] 96.7% | [5] 72.3% | [10] 82.9% | [9] 99.4% | [6] 90.1% | [7] 97% | [8] 83.4%

Cc1cs/c(=N\NC(=O)c2cc(-c3cc4ccccc4o3)nn2-c2ccccc2)n1-c1ccccc1
inactive: [1] 72.4% | [2] 96.7% | [4] 121% | [5] 88.7% | [10] 100% | [6] 75.7% | [7] 75%

O=C1C(=O)c2ccccc2C(O)=C1CCCc1ccc(C2CCCCCC2)cc1
inactive: [1] 24.9% | [2] 53.4% | [4] 61% | [5] 38.6% | [6] 34.7% | [7] 49.2%
active: [10] -34.2%

O=C(Nc1ccncc1)C(=O)c1cn(S(=O)(=O)c2ccc(F)cc2)c2ccccc12
active: [8] 2.09%
inactive: [1] 52.1% | [2] 41.9% | [3] 20.6% | [4] 79% | [9] 66.2% | [6] 43.6% | [7] 25.7%
